Data reported in PubChem BioAssay AID2530 (National Center for Advancing Translational Sciences (NCATS), 2010).
Inconclusive results are not listed. Entries that show only a call come without a potency. Activity calls are given as the source filed them. Calls follow the shape of the dose curve; as a rule, active = well fitted inhibition curve with a large enough effect; inconclusive = small, poorly fitted or top-dose-only effect; inactive = flat fitted curve, though single readings scatter.

Biological target: Luciferin 4-monooxygenase (Photuris pensylvanica) (UniProt Q27757)
Assay: Secondary Assay for Luciferase (Kinase-Glo TM) Inhibition Counterscreen
How it was run: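 Kinase-Glo firefly-type luciferase with 10 uM ATP in 50 mM imidazole pH 7.2, 50 mM KCl, 7 mM MgCl2, 0.01% Tween 20, 0.05% BSA. Luminescence read after 8 min at ambient temperature, normalized to DMSO and 40 uM SIB 1757, then Hill-fitted.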
Potency is read from the fitted curve at half-maximal effect.

SMILES | Potency
Cc1ccccc1N=CC1=C(O)c2ccccc2C1=O | 11.6 µM (active)
CCOC(=O)Cc1csc(NC(=S)NC(=O)c2ccc([N+](=O)[O-])cc2)n1 | inactive
Cc1sc2nc(CN3CCN(c4ccc(O)cc4)CC3)[nH]c(=O)c2c1C | inactive
O=C1c2ccccc2C(=O)N1c1ccccn1 | inactive
CC(=O)N1CCc2cc(S(=O)(=O)Nc3ccc(C)c(C)c3)ccc21 | inactive
CCNc1cccc(S(=O)(=O)N2CCN(S(=O)(=O)c3ccc4c(c3)OCCO4)CC2)c1 | inactive
COc1cccc(N2C(=O)c3ccccc3C2=O)n1 | inactive
Cc1c(C(=O)NC(=S)Nc2ccc(NC(=O)c3cccs3)cc2)oc2ccccc12 | inactive
Cn1c2cc(S(C)=O)sc2c2cnn(Cc3cccc(N)c3)c(=O)c21 (stereo unspecified) | inactive
O=C(/C=C1\C(=O)Nc2ccccc21)/C=C1\C(=O)Nc2ccccc21 | inactive
Cc1ccc(NS(=O)(=O)c2ccc3c(c2)N(C)CCO3)cc1C | inactive
O=C1c2ccccc2-c2nnc(-c3ccccc3)cc21 | 4.11 µM (active)
Cc1ccc(N2C(=O)c3ccccc3C2O)nc1 (stereo unspecified) | 6.51 µM (active)
O=C1CCc2cc(S(=O)(=O)Nc3cccc(F)c3)ccc2N1 | inactive
COc1ccc(NS(=O)(=O)c2ccc3c(c2)CCC(=O)N3)cc1 | inactive
O=C1c2ccccc2C(=O)N1Cc1cccnc1 | inactive
COc1ccc(-c2nc(-c3ccccn3)no2)cc1 | 2.91 µM (active)
CC[n+]1c(C)sc2sc3ccccc3c21 | inactive
O=C1CCc2cc(S(=O)(=O)Nc3ccc(Cl)cc3)ccc2N1 | inactive
Cc1ccc(NC(=O)c2ccc3c(c2)CCC(=O)N3)cc1C | inactive
CN=c1scc(-c2ccco2)n1/N=C/c1ccc(O)c(O)c1 | inactive
